Paper PMC5540273 (PLoS ONE, 2017)

Tests used:
Settings in all cases: concentration: 1 μM, replicates: in singlicate; n = 1
GRK2 = tested on: T1, GRK2
T1 construct: gene ADRBK1

GRK3 = tested on: T2, GRK3
T2 construct: gene ADRBK2

GRK4 = tested on: GRK4
GRK7 = tested on: GRK7
GSK3A = tested on: GSK3A
GSK3B = tested on: GSK3B
HASPIN = tested on: T3, HASPIN
T3 construct: gene GSG2

HCK = tested on: HCK
HIPK1 = tested on: HIPK1
HIPK2 = tested on: HIPK2
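Further: KINOMEscan kinase panel screen.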

SMILES	%Inh (GRK2) [%]	%Inh (GRK3) [%]	%Inh (GRK4) [%]	%Inh (GRK7) [%]	%Inh (GSK3A) [%]	%Inh (GSK3B) [%]	%Inh (HASPIN) [%]	%Inh (HCK) [%]	%Inh (HIPK1) [%]	%Inh (HIPK2) [%]
COC(=O)c1c(-c2ccccc2)c2cc(Br)ccc2c(=O)n1Cc1ccc(S(C)(=O)=O)cc1	14	0	0	35	0	19	31	9	33	18
COc1ccc(-c2coc3ccc(-c4nnc(SCc5cccc(C#N)c5)o4)cc23)cc1	0	0	0	27	96.1	45	0	20	32	24
CCC(=O)c1c(-c2ccccc2)c2cc(Cl)ccc2c(=O)n1Cc1cc(S(C)(=O)=O)n(CC(N)=O)n1	0	0	0	0	6	0	0	24	29	0
COC(=O)c1c(-c2ccccc2)c2cc(C)ccc2c(=O)n1Cc1ccccc1	0	0	28	0	0	0	0	0	0	0
CCS(=O)(=O)c1ccc(OC)c(Nc2ncc(-c3ccc(F)cc3)o2)c1.Cl [GW591947]	0	0	0	0	8	0	0	0	33	0
OCCCNc1nccc(-c2c(-c3cccc(C(F)(F)F)c3)nn3cc(C(F)(F)F)ccc23)n1 [GW630813]	0	37	0	0	0	2	21	0	0	0
COc1cc2ncn(-c3cc(OCc4ccncc4Br)c(C(N)=O)s3)c2cc1OC [GW854278]	5	0	35	4	7	0	5	3	0	4
Cc1nnc(-c2ccc3ncn(-c4ccc(S(C)=O)cc4)c3c2)o1 (stereo not drawn)	0	0	0	0	74	36	0	13	28	10
COC(=O)c1c(-c2ccccc2)c2cc(Br)ccc2c(=O)n1Cc1ccc(NC(=O)CCC(=O)O)cc1	19	8	0	31	0	15	6	14	26	28
